In all, about 5,800 sequences were measured (“enrichment r”: median about 0.54, highest 2% from about 16 on). The sample as a whole holds a higher share of the highest values than the screen did.
B1: chr19:42216679:42217007:-|CDS|ENSG00000160570|control|control|control (ssRNA)
RNA: GGGAGUUCUACAGUCCGACGAUCCUUUCUGCUGGAUGAGGCUCCUGGCGCCGCCGGAGGCUUAGCCCGGGCCCGCAGCGGCCUAGAGCUCCUGCUGGAGCUGGAGCGCCGCGGGCAGUGCGACGAGAGCAACCUGCGGCUGCUCAACAGAGGAUUGAGCAUCA
B2: chr1:111117940:111118053:-|3pUTR|ENSG00000156171|unk|total|mutant (ssRNA)
RNA: GGGAGUUCUACAGUCCGACGAUCAGGCUGACAGUAACACUGAUGAAUGCUGAUAAUCAGGAAACAUGAAAGAAGCCAUUUGACCGAUUAUUCUAAAGGAUAUCAUCAAGAAGACUAUUAAAAACACCUAUGCCUAUACUUUUUCAACAGAGGAUUGAGCAUCA
B3: chr8:76983344:76983445:-|CDS|ENSG00000164751|msi1|total|mutant (ssRNA)
RNA: GGGAGUUCUACAGUCCGACGAUCAGCCACCAGUGGCAAAGAAUGCGCUCUAUGUGGAGAGUGGCCCACCAUGCCUCACACCACCGGAUGUGAGCAUAUUUUCUGUUAUUUCUGUGCUAAGAGCCGUUUCUUAUUUGACGUGUACAACAGAGGAUUGAGCAUCA
B4: chr12:101746137:101746238:-|3pUTR|ENSG00000111670|msi1|total|mutant (ssRNA)
RNA: GGGAGUUCUACAGUCCGACGAUCGGUCCGUAAAUUAUUGCAGGCCACCUGUGUCUUUGUCAUACAUUCUUCUUGCUGUUGUUCCGUUUGUUUUUUUUCAAACAACCCUCUAAAAAUGUAAAAACCAUGUUCCGCUUGCAGCUGCAACAGAGGAUUGAGCAUCA
B5: ENSG00000070961:be:win_2001|CDS|ENSG00000070961|bound_else_gene|NA|bound_elsewhere_windowed (ssRNA)
RNA: GGGAGUUCUACAGUCCGACGAUCAAAUGAUAUUGUCACCGGCCUUACAUGCAUUGCUGUUGUGGGGAUUGAAGAUCCUGUGAGACCUGAGGUGCCAGAUGCAAUUAAAAAGUGUCAGAGGGCUGGAAUUACUGUGCGGAUGGUCAACAGAGGAUUGAGCAUCA
B6: ENSG00000145990:stop:overlap|stop_codon|ENSG00000145990|stop_codon|NA|stop_codon (ssRNA)
RNA: GGGAGUUCUACAGUCCGACGAUCUGAGCCCCGCCUACCUGAUCAGCGAGGCCAUGCGCCGCAGCAGGAUGUCCCUCUACUGUUAGCACAGAUUGAGAACCUCGGGGACUUGAGCCUUCUGCAGGGGAUGUCCACAGAGAGGGACAACAGAGGAUUGAGCAUCA

Biological target: MSI1 full-length (mouse, UniProt Q61474 1-362)
Assay: nsRBNS (natural sequence RNA bind-n-seq); RBNS binding buffer (assumed for nsRBNS): 25 mM Tris pH 7.5, 150 mM KCl, 3 mM MgCl2, 0.01% Triton X-100, 500 ug/ml BSA, 20 U/ml SUPERase-In, 4 C; UNK is unkempt and MSI1 is Musashi-1; names of the RNAs are library labels; protein concentration not given here; high values mean tight binding

Sequence of MSI1 full-length (Q61474 whole entry): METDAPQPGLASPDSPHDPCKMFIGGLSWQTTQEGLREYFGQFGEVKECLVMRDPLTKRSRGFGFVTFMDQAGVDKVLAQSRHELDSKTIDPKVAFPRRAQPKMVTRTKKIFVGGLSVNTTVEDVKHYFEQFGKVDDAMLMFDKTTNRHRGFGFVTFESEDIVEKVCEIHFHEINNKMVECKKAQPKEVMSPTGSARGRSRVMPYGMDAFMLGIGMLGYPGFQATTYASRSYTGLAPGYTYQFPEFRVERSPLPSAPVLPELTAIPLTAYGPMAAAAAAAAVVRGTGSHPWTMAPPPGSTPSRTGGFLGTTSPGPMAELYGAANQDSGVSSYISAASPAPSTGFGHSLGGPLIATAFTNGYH

Row | Binder | binding signal
1 | B1 | 0.233 enrichment R
2 | B2 | 0.337 enrichment R
3 | B3 | 0.344 enrichment R
4 | B4 | 0.343 enrichment R
5 | B5 | 0.416 enrichment R
6 | B6 | 0.305 enrichment R
